# Results taken from PubChem BioAssay (NCATS).
# Results filed as inconclusive are left out. A call without a number means that no potency is given here. Unmarked numbers belong to inactive results. Activity calls are given as the source filed them. The call rests on the fitted dose curve; in most records, active means well fitted curve in the direction sought with a large enough effect; inconclusive means small, poorly fitted or top-dose-only effect, or another doubt; inactive means no such curve, though single readings can be large; an effect the other way counts as inactive or inconclusive.
# Legend:
# [1] = molecular target: Calcium and integrin-binding protein 1 (Homo sapiens) (UniProt Q99828); assay: Primary qHTS for Identification of Calcium Integrin Binding Protein 1 (CIB1) Competitor (AID 1508620);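 further: GST tagged CIB1 binding a fluorescein labelled alphaIIb integrin peptide tracer; top concentration of the series differs between compounds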
# Method in brief: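 Fluorescence polarization competition: CIB1-GST (1 uM final) preincubated with compound 15 min at room temperature, then FITC-labeled alphaIIb peptide (100 nM final) added for another 15 min. Polarization read at Ex 480/Em 540.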
# [2] = molecular target: Calcium and integrin-binding protein 1 (Homo sapiens) (UniProt Q99828); assay: Confirmatory qHTS for Identification of Calcium Integrin Binding Protein 1 (CIB1) Competitor (AID 1508617); further: nearly all actives have a fitted effect of over 65% in size
# Method in brief: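 Compounds at up to 114 uM final met 1 uM GST-tagged CIB1 for 15 min at room temperature (HEPES pH 7.4, 5 mM CaCl2). FITC-labelled alphaIIb peptide, 100 nM, added; polarization read after 15 min more.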
# [3] = Primary qHTS for inhibitors of nuclear receptor binding SET domain protein 2 (NSD2) in an isogenic RCH-ACV NSD2 p.E1099K mutant (9B) (AID 1645876); further: nearly all actives have a fitted effect of over 70% in size
# [4] = Primary qHTS for inhibitors of nuclear receptor binding SET domain protein 2 (NSD2) in an RCH-ACV wild type WT cells (2C) (AID 1645877); further: nearly all actives have a fitted effect of over 70% in size
# Calcium and integrin-binding protein 1 (Homo sapiens), sequence (Q99828 whole entry, looked up): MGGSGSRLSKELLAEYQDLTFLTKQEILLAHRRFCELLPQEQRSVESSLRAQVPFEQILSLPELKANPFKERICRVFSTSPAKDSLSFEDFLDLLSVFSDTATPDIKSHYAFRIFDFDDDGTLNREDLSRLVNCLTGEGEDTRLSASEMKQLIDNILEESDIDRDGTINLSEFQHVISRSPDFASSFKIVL
structure (smiles),measurement,setting,value
C=C(CCC1C(C)(O)CCC2C(C)(C)C(O)CCC12C)C(O)CO (configuration not stated),Potency,[1],inactive
O=C(c1ccccc1)c1c(O)cc(O)cc1O[C@@H]1O[C@H](CO)[C@@H](O)[C@H](O)[C@H]1O,Potency,[2],inactive
same,Potency,[3],inactive
same,Potency,[4],inactive
O=[N+]([O-])c1ccc(Oc2ccc3c(c2)CCC(c2ccccc2)O3)nc1 (configuration not stated),Potency,[1],inactive
C=CCC1=C[C@]2(OC)[C@H](C)[C@@H](c3ccc4c(c3)OCO4)O[C@]2(OC)CC1=O,Potency,[1],inactive
CC1(C)CN(C(=O)c2ccc(-c3cccc4nc(NC(=O)C5CC5)nn34)cc2)C1,Potency,[1],inactive
NC(=O)C1=CC2C3C=CC2C(OC3=O)O1 (configuration not stated),Potency,[1],inactive
Cc1ccc(C)c(NS(=O)(=O)c2cc(C(=O)Nc3ccccc3-c3ccccc3)ccc2C)c1,Potency,[1],inactive
CC(CCC1(O)OC2CC3C4CC=C5CC(O[C@@H]6O[C@H](CO)[C@@H](O[C@@H]7O[C@@H](C)[C@H](O)[C@@H](O)[C@H]7O)[C@H](O)[C@H]6O[C@@H]6O[C@@H](C)[C@H](O)[C@@H](O)[C@H]6O)CCC5(C)C4CCC3(C)C2C1C)CO[C@@H]1O[C@H](CO)[C@@H](O)[C@H](O)[C@H]1O (some centres not stated),Potency,[1],inactive
CC(CCC1(O)OC2CC3C4CC=C5C[C@@H](O[C@@H]6O[C@H](CO)[C@@H](O[C@@H]7O[C@@H](C)[C@H](O)[C@@H](O)[C@H]7O)[C@H](O)[C@H]6O[C@@H]6O[C@@H](C)[C@H](O)[C@@H](O)[C@H]6O)CC[C@]5(C)C4CC[C@]3(C)[C@@]2(O)[C@@H]1C)CO[C@@H]1O[C@H](CO)[C@@H](O)[C@H](O)[C@H]1O (some centres not stated),Potency,[1],inactive
CC(=O)O[C@@H]1C[C@@]2(C)C(CC[C@]3(C)C2CC=C2C4CC(C)(C)CC[C@]4(C(=O)O)CC[C@]23C)C(C)(C)[C@H]1O (some centres not stated),Potency,[1],inactive
CC1(CO)CC(O)[C@]2(C(=O)O)CCC34CC3(C=CC3[C@]5(C)C(CC[C@]34C)C(C)(CO)[C@@H](O)[C@H](O)[C@@H]5O)C2C1 (some centres not stated),Potency,[1],inactive
CC(C)=C1C[C@@]2(C)C(=CC1=O)CC[C@@H](OC(=O)/C(C)=C/CO)[C@@H]2C,Potency,[1],inactive
CC(=O)O[C@H]1C[C@H](OC(C)=O)[C@]2(C)[C@H](CC[C@@]34O[C@@H]3C3=C(C)C(=O)O[C@@H]3C[C@H]42)C1(C)C,Potency,[1],inactive
CC1CCCC(O)CCC/C=C/c2cc(OS(=O)(=O)O)cc(O)c2C(=O)O1 (configuration not stated),Potency,[1],inactive
N#Cc1ccc(-c2ccc(S(=O)(=O)Nc3cccc(N)n3)cc2)cc1,Potency,[1],inactive
CC(C)(CO)c1cc2cc(NC(=O)C3(c4ccc5c(c4)OC(F)(F)O5)CC3)c(F)cc2n1CC(O)CO (configuration not stated),Potency,[1],inactive
C=C1C(=O)OC2CC3(C)C(O)C(=O)C=C(C)C3CC12 (configuration not stated),Potency,[1],inactive
CCC(C)C(=O)OC12C(OC(C)=O)C(C)C3(O)C(C=C(CO)CC4(O)C(=O)C(C)=CC43)C1C2(C)C (configuration not stated),Potency,[1],inactive
O=C(NC[C@H](O)CN1CCc2ccccc2C1)c1ccnc(NC2CCC2)c1,Potency,[1],inactive
C[C@@H]1CN(CC(=O)N2CC(C)(C)c3ncc(Cc4ccc(F)cc4)cc32)[C@@H](CN2CCOC[C@H]2C)CN1,Potency,[1],inactive
CCC(C)C(=O)OC1C(C)C2(O)C(C=C(CO)CC3(O)C(=O)C(C)=CC32)C2C(C)(C)C12OC(=O)C(C)C (configuration not stated),Potency,[1],inactive
C=C1C(=O)O[C@@H]2C=C(COC(C)=O)CC/C=C(\CO)CC[C@@H]12,Potency,[1],inactive
COc1cc2ncnc(Nc3ccc(F)c(Cl)c3)c2cc1O,Potency,[1],inactive
CC(=O)O[C@H]1[C@H](O)C[C@@]2(C)C(CC[C@]3(C)C2CC=C2C4CC(C)(C)CC[C@]4(C(=O)O)CC[C@]23C)C1(C)C (some centres not stated),Potency,[1],inactive
COc1ccc(CCN(C)CCCOc2nsc(-c3ccccc3)n2)cc1OC,Potency,[1],inactive
